The results in this text go back to PubChem BioAssay AID1851 (National Center for Advancing Translational Sciences (NCATS), 2009).

Out of some 16,000 compounds screened, about 5,700 (36%) were called active. Inconclusive results (about 24%) are left out. The list shows a part of the results. Unmarked numbers belong to inactive results. Calls come from the whole dose curve; as a rule, active = well fitted curve in the direction sought with a large enough effect; inconclusive = small, poorly fitted or top-dose-only effect, or effect the other way; inactive = no such curve, though single readings can be large or run the other way.

By AC50 is commonly meant the concentration giving half of the maximal activity seen.
% is set by controls: 0 for no effect and ±100 for the full control effect.

Sequence of Cytochrome P450 1A2 (Homo sapiens) (P05177 whole entry, looked up): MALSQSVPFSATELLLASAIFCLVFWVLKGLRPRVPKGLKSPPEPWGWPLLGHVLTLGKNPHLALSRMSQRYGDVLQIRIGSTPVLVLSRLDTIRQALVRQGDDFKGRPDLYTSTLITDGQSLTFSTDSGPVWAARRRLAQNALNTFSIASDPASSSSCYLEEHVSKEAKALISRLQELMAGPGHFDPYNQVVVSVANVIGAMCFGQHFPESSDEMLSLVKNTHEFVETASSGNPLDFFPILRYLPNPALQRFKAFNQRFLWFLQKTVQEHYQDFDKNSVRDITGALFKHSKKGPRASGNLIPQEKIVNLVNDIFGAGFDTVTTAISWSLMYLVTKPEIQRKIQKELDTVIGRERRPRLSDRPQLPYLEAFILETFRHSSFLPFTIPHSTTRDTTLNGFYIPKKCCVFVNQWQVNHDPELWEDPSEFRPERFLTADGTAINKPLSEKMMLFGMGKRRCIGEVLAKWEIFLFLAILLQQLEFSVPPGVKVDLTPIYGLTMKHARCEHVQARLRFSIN

This test has as its target Cytochrome P450 1A2 (Homo sapiens) (UniProt P05177). The test can be described thus: Cytochrome panel assay with activity outcomes. The following applies: recombinant CYP, pro-luciferin dealkylation, luminescence, p450-cyp1a2; series mostly up to 57.1 µM; activity, negative = inhibition: at the top concentration.
Consider `CC(C)C(=O)CP(=O)(O)O`, for which the activity, negative = inhibition is -6.25% [at 11.4 µM]. For the compound `N[C@H](CCCCCP(=O)(O)O)C(=O)O`, the “activity, negative = inhibition” value is -15.1%. Take `COc1ccc(C(=O)c2c(C)n(CCN3CCOCC3)c3cc(I)ccc23)cc1`: the concentration at half-maximal activity (AC50) is 15800 nM (active). For the compound `C/C=C1\C[C@H](C)[C@@](O)(CO)C(=O)OCC2=CCN3CC[C@@H](OC1=O)[C@@H]23`, the activity, negative = inhibition is -2.57% [at 25.6 µM]. The same measure, in the same setting: with `COCCCNC(=S)NC1CC2CCCC(C1)N2Cc1cccs1` (stereo not given) the figure was 5.68%. On the same count and under the same terms, the same measure for `Oc1cccc2cccnc12`: -20% [at 11.4 µM].

Regarding `C[C@@]12CC[C@@H]3[C@H](CCC4=CC(=O)CC[C@]43C)[C@@H]1CC[C@@H]2C(=O)COS(=O)(=O)c1ccc(Br)cc1`, the “activity, negative = inhibition” value is -3.63% [at 11.4 µM]. `CCN(CC)C1=NC(=[N+](CC)CC)c2ccccc21`: the AC50 is 15800 nM (active). As for `N[C@@H](CP(=O)(O)O)C(=O)O`, the “activity, negative = inhibition” value was -12.6% [at 11.4 µM].

Turning to `N#Cc1ccc(CN2CCCC3(CCN(C(=O)Oc4ccccc4)CC3)C2)cc1`, the “activity, negative = inhibition” value was -6.6%. As to `O=C(O)/C=C\c1ccc[c]([Sb](=[O])([OH])[OH])c1`, the “activity, negative = inhibition” value is -9.5% [at 2.29 µM]. Same read-out and setting: with `CCCc1cc2c(n1CCO)C(C)C1CN(C(=O)c3ccccc3)C(C)(C(=O)OC)C21` (stereo not given) the figure was -19.8%; with `CCN(CC)CCn1ncc2c(N)ncnc21`, -6.04% [at 11.4 µM]. For the compound `CN1C(=O)c2ccccc2Sc2ccc(C(=O)N3CCC4(CC3)OCCO4)cc21`, the “activity, negative = inhibition” value is -18.4%. On the same count and under the same terms, with `c1ccc(CN2CC[C@@]3(CCCNC3)C2)cc1` the figure was -5.11%; with `NCCCP(=O)(O)O`, 3.53%.

`C[C@H](Br)C(=O)c1ccc2cc(Br)c3ccccc3c2c1`: the AC50 is 158 nM (active). In the case of `Cc1nnc2ccc(-c3cccc(C(F)(F)F)c3)nn12`, the half-maximal activity concentration (AC50) was 79.4 nM (active). Same read-out and setting: the same measure for `C[C@]12N[C@@H](Cc3ccccc31)c1ccccc12`: “inactive”; for `COc1cc(OC)c(/C=C2/C(=O)Nc3ccccc32)c(OC)c1`: 501 nM (active). Take `O=C1C2CCN(CC2)C1(CO)CO`: the “activity, negative = inhibition” value is -15.4% [at 11.4 µM]. On to `COc1ccc2[nH]c(C(=O)c3ccccc3)cc2c1`, for which the concentration at half-maximal activity (AC50) is 100 nM (active). With `c1cc(N2CCCC3(CCNCC3)C2)ccn1`, the “activity, negative = inhibition” value is -4.56%. The same measure, in the same setting: with `O=C(O)Cc1cnc[nH]1` the figure was 5.78%; with `CC(C)[N+](C)(CCC(C(N)=O)(c1ccccc1)c1ccccc1)C(C)C`, -8.56% [at 25.6 µM]. The same measure, in the same setting: with `COc1ccc(C[C@@H]2NC[C@H](O)[C@@H]2OC(C)=O)cc1` the figure was 0.14% [at 25.6 µM].

Turning to `CN1C(=O)CCS(=O)(=O)[C@@H]1c1ccc(Cl)cc1`, the “activity, negative = inhibition” value was 18.2% [at 25.6 µM]. On to `N[C@H](Cc1ccc2oc3cc(=O)c4ccccc4c-3nc2c1)C(=O)O`, for which the half-maximal activity concentration (AC50) was 1260 nM (active).

As for `c1ccc(C[N+]23CN4CN(CN(C4)C2)C3)cc1`, the “activity, negative = inhibition” value is -10.1% [at 2.29 µM]. On the same count and under the same terms, the same measure for `c1csc(CN2CCCC3(CCNCC3)C2)n1`: -13%; for `CC(C)c1ccc(C(c2c(O)c3ccccc3oc2=O)c2c(O)c3ccccc3oc2=O)cc1`: -18.8% [at 2.29 µM].

As to `CCCCc1ccc2nc(NC(=O)OC)[nH]c2c1`, the AC50 was 501 nM (active). Consider `COC(=O)Nc1nc2ccc(Sc3ccccc3)cc2[nH]1`, for which the AC50 is 794 nM (active). On to `CC1CN=C(Nc2cccc3ccccc23)S1` (stereo not given), for which the AC50 was 2000 nM (active). With `O=c1c(O)c(-c2cc(O)c(O)c(O)c2)oc2cc(O)cc(O)c12`, the half-maximal activity concentration (AC50) was 2000 nM (active). As for `C[C@]12CC[C@@H]3C(=CCc4cc(O)ccc43)[C@@H]1CCC2=O`, the AC50 was 10000 nM (active). Same read-out and setting: with `CC(=O)Nc1ccccc1C(=O)OCC(=O)c1ccc2ccccc2c1` the figure was 3160 nM (active).

As to `Nc1nc(N)c(N=Nc2ccc([As](=O)(O)O)cc2)c(=O)[nH]1`, the activity, negative = inhibition was -14.9% [at 2.29 µM]. Same read-out and setting: the same measure for `CN(C)CS/C(N)=N/[C@H](O)C(Cl)(Cl)Cl`: 4.09% [at 2.29 µM]; for `NN=C(N)N`: -5.67%. For `CC[C@@H]1CN2CCc3cc(OC)c(OC)cc3[C@H]2C[C@@H]1C[C@@H]1NCCc2cc(O)c(OC)cc21`, the “activity, negative = inhibition” value is -7.35% [at 25.6 µM]. Still for that read-out and setting: the same measure for `C[N+]1(C)CCO[C@](O)(c2ccc(-c3ccc([C@]4(O)C[N+](C)(C)CCO4)cc3)cc2)C1`: -2.4% [at 25.6 µM]; for `C=CCN1CC[C@]23c4c5ccc(O)c4O[C@@H]2/C(=N/NC(=O)c2ccccc2)CC[C@@]3(O)[C@H]1C5`: -11.8%; for `S=C(Nc1ccc(Cl)cc1)NC1CC2CCCC(C1)N2C1CCCC1` (stereo not given): -2.97%. As to `CC[C@@]1(O)C(=O)OCc2c1cc1n(c2=O)Cc2cc3c(NC(=O)CN)cccc3nc2-1`, the activity, negative = inhibition was -12.3% [at 2.29 µM].
